Screening results (PubChem BioAssay)
DAT uptake mod – changed human dopamine transporter uptake under cocaine IC80. LLC-PK1 hDAT cells, [14C]-dopamine uptake with cocaine IC80; actives deviate in either direction. B-score at 10 µM. 110,000 tested, 1.3% active. AID 449768;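 active = Z score or B-score, a plate-position-corrected score, falls beyond the plate's 99.7% confidence bounds, in either direction; inactive = both scores lie inside the 99.7% bounds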
Target sequence (Q01959 whole entry, looked up): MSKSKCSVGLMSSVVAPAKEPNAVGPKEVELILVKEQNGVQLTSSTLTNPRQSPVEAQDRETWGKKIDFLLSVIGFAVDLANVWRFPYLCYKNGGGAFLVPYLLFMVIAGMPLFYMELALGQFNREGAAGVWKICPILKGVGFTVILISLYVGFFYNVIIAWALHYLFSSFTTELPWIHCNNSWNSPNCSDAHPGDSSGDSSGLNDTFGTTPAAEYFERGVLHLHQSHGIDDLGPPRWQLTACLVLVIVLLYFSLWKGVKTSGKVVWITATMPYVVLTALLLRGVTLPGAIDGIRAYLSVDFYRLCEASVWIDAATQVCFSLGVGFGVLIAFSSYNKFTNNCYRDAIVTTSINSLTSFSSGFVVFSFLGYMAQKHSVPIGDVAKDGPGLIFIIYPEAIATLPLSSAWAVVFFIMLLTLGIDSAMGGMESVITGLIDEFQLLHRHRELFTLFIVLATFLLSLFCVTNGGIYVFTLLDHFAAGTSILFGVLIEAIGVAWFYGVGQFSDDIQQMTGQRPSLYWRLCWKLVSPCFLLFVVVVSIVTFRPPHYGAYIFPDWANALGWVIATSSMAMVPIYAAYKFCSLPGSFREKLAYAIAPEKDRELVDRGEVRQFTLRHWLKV
EphB4 antag – EphB4-ephrin-B2 interaction antagonism; EphB4 LBD / TNYL-RAW-Alexa532 peptide, fluorescence polarization; 97,000 tested, 0.15% active; AID 720; P54760; inhibition, % at 7 µM;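 active = inhibition above the screen-wide mean inhibition plus 3 SD, cut at about 15% in these data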
D1 allo mod – allosterically modulates the human D1 dopamine receptor | P21728 | 58,000 tested, 5.9% active | HEK293 D1, CRE-luciferase, dopamine EC30 potentiation; actives deviate in either direction | B-score at 10 µM;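 active = luminescence count or its row- and column-corrected plate score outside the 99.7% band of the plate's sample wells, on either side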
D1 mod confirm – confirmation of human D1 dopamine receptor allosteric modulators; shares compounds with D1 allo mod; HEK293 D1 CRE-luciferase, dopamine EC30 potentiation; hits give high values; luminescence at 10 µM; 2,200 tested, 88% active; AID 642;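 active = luminescence in either of two replicates above the same-plate mean plus 3 SD of the low-dose dopamine control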
D1 no dopamine – D1 (human) signaling in absence of dopamine. shares compounds with D1 allo mod. HEK293 D1 CRE-luciferase, luminescence, no dopamine; hits give high values. luminescence at 10 µM. 1,900 tested, 0.8% active; in the data active = luminescence above about 3900
Isoprot counter – counter-screen for D1 modulators: isoproterenol response in HEK293 cells. 2,200 tested, 63% active. calls only at 10 µM. HEK293 D1 CRE-luciferase, isoproterenol EC30 counter-screen. shares compounds with D1 allo mod. AID 647;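 active = luminescence in either replicate above plate mean of wells with a partly effective reference agonist dose plus 3 SD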;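 also: isoproterenol raises cAMP through native beta-adrenoceptor Gs so signal bypasses D1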
Hits are given with their value. The sample as a whole holds a higher share of hits than the screen did.

For CCOc1ccc(-c2nnn(CC(=O)c3ccc4c(c3)OCCO4)n2)cc1OCC the results were DAT uptake mod inactive, EphB4 antag inactive, D1 allo mod 9.3, D1 mod confirm 18056, D1 no dopamine inactive and Isoprot counter active.
For CCCCNC(=O)[C@@H]1CC=C[C@@H]2CCN(Cc3ccc(Cl)c(Cl)c3)C(=O)[C@@H]21 the results were DAT uptake mod inactive.
O=C(CSc1nc(-c2ccccc2)cc(C(F)(F)F)n1)NCc1ccco1 was read as DAT uptake mod inactive and EphB4 antag inactive.
`Cc1nc(CSc2nc3[nH]ncc3c(=O)n2-c2ccccc2)cs1` gave DAT uptake mod inactive, EphB4 antag inactive, D1 allo mod 4.6, D1 mod confirm 12732, D1 no dopamine inactive and Isoprot counter active.
Screening CC(C)N(Cc1nc(-c2ccccc2)no1)C(=O)CN1C(=O)c2ccccc2C1=O returned DAT uptake mod inactive, EphB4 antag inactive and D1 allo mod inactive.
For CCCCCCn1c(SCCCC)nc2c1c(=O)[nH]c(=O)n2C the results were DAT uptake mod inactive, EphB4 antag inactive, D1 allo mod 10.9, D1 mod confirm 26000, D1 no dopamine inactive and Isoprot counter active.
COC(=O)c1cccc(S(=O)(=O)N2CCC(NC(=O)NC34CC5CC(CC(C5)C3)C4)CC2)c1 was read as DAT uptake mod inactive, EphB4 antag inactive, D1 allo mod 4.6, D1 mod confirm 11624, D1 no dopamine inactive and Isoprot counter inactive.
For Cn1cccc1-c1nc2ccc(NC(=O)c3ccccc3)cc2[nH]1 the results were DAT uptake mod inactive, EphB4 antag inactive and D1 allo mod inactive.
Screening N#CC1(Cc2ccc(Cl)cc2)c2ccccc2C=CN1C(=O)c1ccccc1 (stereo unspecified) returned DAT uptake mod inactive and EphB4 antag inactive.
Screening COC(=O)c1ccc(C(=O)OC)c(NC(=O)COC(=O)C23CC4CC(CC(O)(C4)C2)C3)c1 returned DAT uptake mod inactive, EphB4 antag inactive, D1 allo mod 3.1, D1 mod confirm 5580, D1 no dopamine inactive and Isoprot counter inactive.
`O=S(=O)(c1cccs1)N1CN(Cc2ccccc2)c2nc3ccccc3nc21` gave DAT uptake mod inactive and EphB4 antag inactive.
Screening O=C(CCC(=O)N1CCOCC1)Nc1nnc(C2CCCCC2)s1 returned DAT uptake mod inactive and EphB4 antag inactive.
`CCCC(=O)Nc1sc(C)c(-c2ccc(C(C)CC)cc2)c1C#N` (stereo unspecified) gave DAT uptake mod inactive and EphB4 antag inactive.
For Cc1nnc(SCC(=O)NC(C)(C)C)n1CCc1ccccc1 the results were DAT uptake mod inactive, EphB4 antag inactive and D1 allo mod inactive.
Screening C1CCC(c2nn3c(-c4n[nH]c5c4CCC5)nnc3s2)CC1 returned DAT uptake mod inactive, EphB4 antag inactive, D1 allo mod 6.32, D1 mod confirm 15420, D1 no dopamine inactive and Isoprot counter inactive.
O=C(NCc1ccc2c(c1)OCO2)c1cc(-c2ccccc2)nn1CC1CC(c2cccnc2)=NO1 (stereo unspecified) was read as DAT uptake mod inactive.
COCOc1ccc(C=O)cc1OCOC was read as DAT uptake mod inactive.
COc1ccc(S(=O)(=O)Nc2ccccc2C(F)(F)F)cc1 was read as DAT uptake mod inactive, EphB4 antag inactive and D1 allo mod inactive.
For COc1ccc(-c2nnc3sc(-c4cccs4)nn23)cc1OC the results were DAT uptake mod inactive, EphB4 antag inactive, D1 allo mod 4.95, D1 mod confirm 12160 and Isoprot counter active.
Screening CCOC(=O)CCSc1nc(-c2ccccc2)cc(C(F)(F)F)n1 returned DAT uptake mod inactive and EphB4 antag inactive.
For CCOC(=O)C(NC(C)=O)(Nc1ccc(S(=O)(=O)Nc2cc(C)on2)cc1)C(F)(F)F (stereo unspecified) the results were DAT uptake mod inactive and EphB4 antag inactive.
For c1ccc2c(c1)nc(CN1CCOCC1)n1c3ccccc3nc21 the results were DAT uptake mod inactive and EphB4 antag inactive.
Screening COc1cc2c(cc1OC)C1=C(C#N)COCN1CC2 returned DAT uptake mod inactive, EphB4 antag inactive, D1 allo mod 15, D1 mod confirm 9624, D1 no dopamine inactive and Isoprot counter active.
Screening CC(=O)OCC(=O)NCc1ccc2c(c1)OCO2 returned DAT uptake mod inactive, EphB4 antag inactive and D1 allo mod inactive.
Screening COc1ccc(OC)c(N2C(=O)CC(C(C)c3ccccc3)C2=O)c1 (stereo unspecified) returned DAT uptake mod inactive, EphB4 antag inactive and D1 allo mod inactive.
